Measured values taken from PubChem BioAssay (NCATS).
Records with an inconclusive call do not appear. Active and inactive are the calls of the source. The call rests on the fitted dose curve; in most records, active means well fitted inhibition curve with a large enough effect; inconclusive means small, poorly fitted or top-dose-only effect; inactive means no such curve, though single readings can be large or run the other way.

molecular target: Retinaldehyde dehydrogenase 3 (Homo sapiens) (UniProt P47895); assay: qHTS for Inhibitors of the Aldehyde Dehydrogenase Family (ALDH1A3) Primary screen (AID 2061315); conditions: ALDH inhibition qHTS; series mostly up to 56 µM; activity change, negative = inhibition: at the top concentration;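 further: plate controls were DMSO vehicle for no effect and reference inhibitor for full effect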

How did the “activity change, negative = inhibition” value turn out when `CC(C)Oc1cccc(-c2cnc(N3CCC(C(N)=O)CC3)s2)c1` was run?
The value was 5.42% (inactive).

`N#Cc1nc(Nc2cccc(Cl)c2)nc(NC2CCCC2)n1` was tested. Which “activity change, negative = inhibition” value did it give?
The value was 15.8% (inactive).

For `COc1cc2ncnc(N(C)Cc3csc(C)n3)c2cc1-c1ccc2c(c1)OCO2`, which “activity change, negative = inhibition” value is on record?
Its value is -10.4% (inactive).

`COc1ccc(C2Nc3ccccc3C(=O)N2Cc2ccc(CNC(=O)CO)cc2)cc1COc1ccc(NC(C)=O)cc1` (stereo unspecified) was tested. Which “activity change, negative = inhibition” value did it give?
Its value is -8.3% (inactive).

Which “activity change, negative = inhibition” value does the source give for `COc1ccc(C2Nc3ccccc3C(=O)N2CCc2ccccc2)cc1COc1ccc(NC(C)=O)cc1` (stereo unspecified) here?
Its value is -3.63% (inactive).

With `Cc1ccnc(CC(=S)N2CCN(c3cccc(C(F)(F)F)c3)CC2)c1` as the compound, how does the “activity change, negative = inhibition” value read?
The value was 27.8% (inactive).

How did the “activity change, negative = inhibition” value turn out when `Cc1cnc(-c2ccccc2C2COC2)nc1NCc1ccc(-n2ccnn2)cc1` was run?
Its value is 4.04% (inactive).

Which “activity change, negative = inhibition” value does the source give for `O=C(CN1C(=O)N/C(=C\c2cn(-c3cccc(C(=O)O)c3)cn2)C1=O)Nc1ccccc1Cl` here?
The value was 5.53% (inactive).

With `Nc1ccccc1OC1=NS(=O)(=O)c2ccccc21` as the compound, how does the “activity change, negative = inhibition” value read?
The value was -19.6% (inactive).

With `O=C(O)c1ccc(-n2cccc2/C=C2\SC(=O)N(Cc3ccc(F)cc3)C2=O)cc1` as the compound, how does the “activity change, negative = inhibition” value read?
Its value is 6.83% (inactive).

`Cc1cc(-c2nnc3n2CCCCC3)c(C)n1-c1ccc(Cl)c(Cl)c1` was tested. Which “activity change, negative = inhibition” value did it give?
The value was 8.49% (inactive).

Which “activity change, negative = inhibition” value does the source give for `FC(F)(F)c1ccc(-c2ccc(CNc3nc(-c4ccccc4C(F)(F)F)nc4ccccc34)cc2)cn1` here?
Its value is -17.7% (inactive).

Which “activity change, negative = inhibition” value does the source give for `COc1ccc(C2Nc3ccccc3C(=O)N2CCc2ccc(Cl)cc2Cl)cc1COc1ccc(NC(C)=O)cc1` (stereo unspecified) here?
The value was -1.1% (inactive).

With `O=[S+]([O-])(Nc1ccc(-c2nc3ccccc3[nH]2)cc1)c1ccc2c(c1)OCO2` as the compound, how does the “activity change, negative = inhibition” value read?
The value was 8.51% (inactive).

How did the “activity change, negative = inhibition” value turn out when `CN(C)CCCNC(=O)c1ccc(-c2cnc3c(O)cccc3c2)cc1` was run?
Its value is 0.377% (inactive).

Which “activity change, negative = inhibition” value does the source give for `COc1ccc(OCc2cc(C3Nc4ccccc4C(=O)N3Cc3ccccc3)ccc2OC)cc1` (stereo unspecified) here?
The value was -0.82% (inactive).
